Consider 27 compounds from PubChem BioAssay (Tox21).

A number with no mark means an inactive call. Inconclusive results are not listed. The source made the active and inactive calls. Unless noted, the call rests on the fitted dose curve.

Experiment [1] addresses Thyrotropin receptor (Homo sapiens) (UniProt P16473). Description: qHTS assay to identify small molecule agonists of the thyroid stimulating hormone receptor (TSHR) signaling pathway (AID 1224843). Further: nearly all actives have a fitted effect of over 45% in size. Further: potency means the concentration at half of the fitted maximal effect. In short, it runs like this:
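HEK293/TSHR, 800 cells/well; cpd 30 min RT; add cAMP-d2 + anti-cAMP-cryptate, 1 h RT; fluorescence read on plate reader. 15-pt titration, n=3.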
For orientation: In qHTS, concentration-response curves come from the screen itself.

The nature of experiment [2]: qHTS assay to identify small molecule agonists of the hypoxia (HIF-1) signaling pathway - cell viability counter screen (AID 1224844). Further: nearly all actives have a fitted effect of over 50% in size. In short, it runs like this: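 Viability counter screen: HRE-bla ME-180 cells plated 5 hrs before compound addition, treated 17 hrs at 37C and 5% CO2, then CellTiter-Glo added after the FRET reporter read; luminescence after 30 min.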

Experiment [3] can be described thus: qHTS assay to identify small molecule agonists of H2AX (AID 1224845; active means well fitted activation curve with a large enough effect in the signal ratio in the repeat runs, not every such curve was filed as active; the % refers to the signal ratio). In short, it runs like this:
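Wild-type CHO-K1 cells, plated overnight, exposed 3hr at 37C to 15 concentrations (0.76% DMSO final). Lysed, then HTRF anti-pH2AX (S139) cryptate and anti-H2AX-d2 antibodies, 24 hr room temperature; 665/620 nm emission read.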

Experiment [4] is described as follows: qHTS assay to identify small molecule agonists of the hypoxia (HIF-1) signaling pathway (AID 1224846; active means well fitted activation curve with a large enough effect in the signal ratio in the repeat runs, not every such curve was filed as active; the % refers to the signal ratio). The essentials: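 Agonist mode reporter screen. ME-180 cells stably expressing bla under HRE control received test compounds in DMSO for 17 hrs (37C, 5% CO2), and beta-lactamase activity was then detected with the CCF4-AM FRET substrate.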
Experiment [5] is described as follows: qHTS assay to identify small molecule agonists of H2AX - cell viability counter screen (AID 1224847). Further: top concentration of the series differs between compounds; nearly all actives have a fitted effect of over 30% in size. The essentials: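 Read-out: CellTiter-Glo luminescence, 30 min RT. Cells: wild-type CHO-K1, 1000/well, 10% FBS, plated overnight at 37C. Treatment: 15 concentrations, 3 hr, 37C, 0.76% DMSO.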
Experiment [6] can be described thus: qHTS assay to identify small molecule agonists of the estrogen related receptor (ERR) signaling pathway from Tox21 library (AID 1224849). Further: nearly all actives have a fitted effect of over 15% in size. To be noted: ERR reporter cell line, ONE-Glo luciferase, 18 h; at 92.4 µM (top of the series) unless noted. The essentials: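 Quantitative HTS in agonist format: NTP ERR cell line, compounds transferred in DMSO after 6 h plating, 18 h incubation at 37 C, ONE-Glo luminescence endpoint.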

The nature of experiment [7]: qHTS RealTime-Glo MT Cell Viability Assay in HepG2 cells - 24 hour (AID 1224867; active means well fitted curve in the direction sought with a large enough effect in the repeat runs; an effect the other way counts as inactive or inconclusive; further: nearly all actives have a fitted effect of over 50% in size). The essentials: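 HepG2 cells (600/well) were dispensed with RealTime-Glo reagents, incubated 5 h at 37 °C, then treated with compounds in DMSO for up to 40 h. Nonlytic NanoLuc luminescence reflecting viable cells was read at each stated time point.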
The nature of experiment [8]: A CellTox Green Cytotoxicity Assay to monitor cytotoxicity in HEK293 cells - 0 hour (AID 1224869; active means well fitted curve in the direction sought with a large enough effect in the repeat runs; an effect the other way counts as inactive or inconclusive; further: nearly all actives have a fitted effect of over 50% in size). In short, it runs like this: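 Dead-cell fluorescence measured kinetically: asymmetric cyanine dye, HEK293, 600 cells/well, 5 h settle, 23 nL cpd/DMSO, 37 C, reads 0–40 h every 8 h.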
Experiment [9] is described as follows: qHTS RealTime-Glo MT Cell Viability Assay in HEK293 cells - 32 hour (AID 1224868; active means well fitted curve in the direction sought with a large enough effect in the repeat runs; an effect the other way counts as inactive or inconclusive; further: nearly all actives have a fitted effect of over 50% in size; further: potency means the concentration at half of the fitted maximal effect). In short, it runs like this:
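HEK293 cells seeded with NanoLuc/prosubstrate reagent, rested 5 h at 37 C, then dosed and kept at 37 C up to 40 h. Nonlytic real-time luminescence from viable cells read at 0, 8, 16, 24, 32 and 40 h.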
On the % scale 0 is the no-effect control and ±100 the full control effect.

Thyrotropin receptor (Homo sapiens), sequence (P16473 whole entry, looked up): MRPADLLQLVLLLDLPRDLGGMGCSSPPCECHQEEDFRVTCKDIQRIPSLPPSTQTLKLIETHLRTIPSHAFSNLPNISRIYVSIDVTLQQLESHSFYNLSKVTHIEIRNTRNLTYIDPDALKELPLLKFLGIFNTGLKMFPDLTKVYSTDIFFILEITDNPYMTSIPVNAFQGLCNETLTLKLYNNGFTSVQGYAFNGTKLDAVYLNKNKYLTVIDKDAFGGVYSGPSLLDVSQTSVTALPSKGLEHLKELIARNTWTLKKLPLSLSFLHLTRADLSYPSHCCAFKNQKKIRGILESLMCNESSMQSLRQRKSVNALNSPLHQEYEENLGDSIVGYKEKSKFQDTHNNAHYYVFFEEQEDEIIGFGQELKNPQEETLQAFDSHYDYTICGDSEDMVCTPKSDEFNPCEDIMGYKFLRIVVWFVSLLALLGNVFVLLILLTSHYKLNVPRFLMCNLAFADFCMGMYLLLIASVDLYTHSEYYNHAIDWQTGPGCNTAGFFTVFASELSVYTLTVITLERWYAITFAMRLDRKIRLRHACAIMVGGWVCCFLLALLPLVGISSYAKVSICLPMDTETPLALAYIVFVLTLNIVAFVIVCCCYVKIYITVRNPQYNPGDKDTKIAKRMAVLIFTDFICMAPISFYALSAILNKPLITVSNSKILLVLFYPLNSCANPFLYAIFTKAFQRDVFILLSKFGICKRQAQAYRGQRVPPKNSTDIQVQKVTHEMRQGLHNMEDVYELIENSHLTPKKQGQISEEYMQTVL

For `CCO[Si](CCCS)(OCC)OCC`, the Potency entry in experiment [1] and in experiment [5] was “inactive” throughout. Further, the compound was classed as inactive in experiment [2], in experiment [3], in experiment [4], in experiment [7] and in [8]. In experiment [6], the activity change, positive = activation was 5.01%.

In the case of `Cc1ccc(S(=O)(=O)O)c(C)c1`, the Potency entry in [1], in experiment [5] and in experiment [9] was “inactive” each time. The compound was called inactive in experiment [2], in [3], in [4], in experiment [7] and in [8]. The activity change, positive = activation in experiment [6] is 16.9%.

Regarding `CC(C)OC(=O)CCCCC(=O)OC(C)C`, the Potency entry in [1], in experiment [5] and in experiment [9] was “inactive” in each case. The outcome in experiment [2], in experiment [3], in experiment [4], in experiment [7] and in [8] was inactive.

For `Nc1ncnc(Nc2ccccc2)n1`, the Potency entry in experiment [1], in experiment [5] and in experiment [9] was “inactive” in each case. Besides, the call in experiment [2], in experiment [3], in experiment [4], in experiment [7] and in experiment [8] was inactive.

Take `CC(CO)c1ccccc1` (centres undefined): the Potency entry in [1], in experiment [5] and in [9] was “inactive” in each case. The outcome in experiment [2], in experiment [3], in [4], in experiment [7] and in [8] was inactive.

Regarding `NS(=O)(=O)c1cc2c(cc1Cl)CN(C1CCCCC1)C2=O`, the Potency result in experiment [1] and in experiment [5] was “inactive” in each case. The result in experiment [2], in experiment [3], in experiment [4] and in experiment [8] was inactive. In [9], the Potency is 9.52 µM (active).

For `Nc1cccc(O)c1`, the Potency result in experiment [1], in [5] and in experiment [9] was “inactive” in each case. In addition, the call in [2], in experiment [3], in experiment [4], in experiment [7] and in [8] was inactive.

With `NCCN1CCOCC1`, the Potency result in experiment [1], in [5] and in [9] was “inactive” each time. Moreover, the outcome in experiment [2], in experiment [3], in experiment [4], in experiment [7] and in experiment [8] was inactive.

Consider `O=C(OCC(COC(=O)c1cccnc1)(COC(=O)c1cccnc1)COC(=O)c1cccnc1)c1cccnc1`, for which the Potency entry in experiment [1], in experiment [5] and in [9] was “inactive” each time. For the same compound, the compound was classed as inactive in [2], in [3], in experiment [4], in experiment [7] and in experiment [8].

For the compound `O=C(/N=N/C(=O)OCc1ccccc1)OCc1ccccc1`, the Potency in experiment [1] was 24.3 µM (active). The result in [2], in experiment [3], in [4], in experiment [7] and in experiment [8] was inactive. In addition, the Potency result in experiment [5] is “inactive”.

For the compound `COc1cc2c(cc1OC)C(=O)CC2`, the Potency result in experiment [1] and in experiment [5] was “inactive” throughout. The call in experiment [2], in experiment [3], in experiment [4], in [7] and in experiment [8] was inactive.

Regarding `CC(C)CCCC(C)(C)O`, the Potency result in [1], in [5] and in [9] was “inactive” each time. Also, the result in experiment [2], in experiment [3], in [4], in experiment [7] and in [8] was inactive.

In the case of `Cc1ccc2ccc(Cl)cc2n1`, the Potency entry in [1], in experiment [5] and in experiment [9] was “inactive” each time. The result in experiment [2], in [3], in experiment [4], in [7] and in experiment [8] was inactive.

`COCCOC(=O)C1=C(C)NC(C)=C(C(=O)OC(C)C)C1c1cccc([N+](=O)[O-])c1` (centres undefined): the Potency result in experiment [1] and in experiment [5] was “inactive” in each case. For the same compound, the outcome in [2], in experiment [3], in [4] and in [8] was inactive.

`COCCc1ccc(OCC2CO2)cc1` (centres undefined): the Potency entry in experiment [1], in [5] and in experiment [9] was “inactive” each time. Further, the outcome in experiment [2], in experiment [3], in [4], in [7] and in [8] was inactive.

For the compound `Cc1[nH]cnc1-c1ccc(Cl)cc1`, the Potency result in experiment [1], in [5] and in experiment [9] was “inactive” throughout. In addition, the outcome in [2], in [3], in experiment [4] and in experiment [8] was inactive.

With `COc1cc2c(cc1OC)[C@@H]1CC(=O)[C@@H](CC(C)C)CN1CC2`, the Potency result in experiment [1] and in experiment [5] was “inactive” in each case. Besides, the result in [2], in experiment [3], in [4], in [7] and in experiment [8] was inactive.

For the compound `CCOCCOC(=O)/C=C/c1ccc(OC)cc1`, the Potency entry in [1], in [5] and in [9] was “inactive” in each case. Besides, the outcome in experiment [2], in [3], in [4], in experiment [7] and in experiment [8] was inactive.

For the compound `CC(C)(C)c1nnc(NS(=O)(=O)c2ccc(N)cc2)s1`, the Potency entry in [1], in experiment [5] and in [9] was “inactive” throughout. Besides, the compound was classed as inactive in experiment [2], in experiment [3], in experiment [4], in [7] and in [8].

Regarding `CC(C)(C)OC(=O)c1ccc(O)cc1`, the Potency entry in experiment [1] and in experiment [5] was “inactive” throughout. Further, the compound was classed as inactive in experiment [2], in experiment [3], in [4] and in experiment [8].

As for `CN(C)C(=O)CNC(=O)Cc1ccccc1`, the Potency entry in experiment [1], in [5] and in experiment [9] was “inactive” throughout. Moreover, the outcome in experiment [2], in [3], in experiment [4] and in [8] was inactive.

As for `CNS(=O)(=O)CCc1ccc2[nH]cc(C3CCN(C)CC3)c2c1`, the Potency entry in experiment [1], in experiment [5] and in experiment [9] was “inactive” throughout. Besides, the outcome in experiment [2], in [3], in experiment [4], in [7] and in experiment [8] was inactive.

`C=Cc1ccccn1`: the Potency entry in experiment [1] and in experiment [5] was “inactive” in each case. In addition, the outcome in experiment [2], in experiment [3], in [4], in [7] and in experiment [8] was inactive.

As to `CC(N)C(=O)OC(C)(C)Cc1ccc(Cl)cc1` (centres undefined), the Potency entry in [1], in experiment [5] and in experiment [9] was “inactive” throughout. Further, the call in [2], in experiment [3], in [4], in experiment [7] and in [8] was inactive.

Consider `CCC(CC)CO`, for which the Potency entry in experiment [1], in experiment [5] and in [9] was “inactive” each time. For the same compound, the outcome in experiment [2], in experiment [3], in experiment [4], in experiment [7] and in experiment [8] was inactive.

Regarding `O=C(CCN1CCN(CCO)CC1)N1c2ccccc2Sc2ccc(C(F)(F)F)cc21`, the Potency entry in experiment [1] and in experiment [5] was “inactive” each time. Further, the compound was classed as inactive in experiment [2], in experiment [3], in experiment [4], in [7] and in experiment [8].

Turning to `CC(=O)Nc1cccc(C)c1`, the Potency result in [1] and in experiment [5] was “inactive” each time. Further, the outcome in [2], in [3], in experiment [4], in experiment [7] and in experiment [8] was inactive.
